This is an account of results in PubChem BioAssay (NCATS).

Results filed as inconclusive are left out. Where a call stands in place of a potency, no number is given. Activity calls are given as the source filed them. Calls come from the whole dose curve; as a rule, active = well fitted curve in the direction sought with a large enough effect; inconclusive = small, poorly fitted or top-dose-only effect, or another doubt; inactive = no such curve, though single readings can be large; an effect the other way counts as inactive or inconclusive.

Sequence of Calcium and integrin-binding protein 1 (Homo sapiens) (Q99828 whole entry, looked up): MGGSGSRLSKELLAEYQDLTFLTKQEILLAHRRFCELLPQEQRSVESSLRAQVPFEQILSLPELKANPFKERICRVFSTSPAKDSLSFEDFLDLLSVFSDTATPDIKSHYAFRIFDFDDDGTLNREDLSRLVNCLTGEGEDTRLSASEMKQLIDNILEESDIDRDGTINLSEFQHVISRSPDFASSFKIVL

Test system in the first assay: not listed separately
Briefly: Primary qHTS for inhibitors of La Crosse Virus (LACV) - induced cell death in SH-SY5Y cells (AID 1508616).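 Note: top concentration of the series differs between compounds; higher means more rescue of cells from virus-induced death.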 The settings on record: SH-SY5Y LACV cytopathicity rescue, ATP luminescence, 6 d; series mostly up to 4.29 µM. An outline of the steps:
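SH-SY5Y, 6000 cells/well; cpd via pin tool in DMSO; LACV 0.01 MOI; 6 d 37C 5% CO2; ATPLite, 5 min RT; luminescence normalized to ±virus DMSO controls.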
(In general: qHTS replaces the single test concentration by a dilution series.)
For `CN1CCN(C(=O)O[C@H]2c3nccnc3C(=O)N2c2ccc(Cl)cn2)CC1`, the Potency entry was “inactive”.

In the case of `Cc1ccc2c(c1)C1CN(C)CCC1N2` (configuration not stated), the Potency entry is “inactive”.

For `CCN(C(C)=O)c1cccc(-c2ccnc3c(C#N)cnn23)c1`, the Potency entry is “inactive”.

Take `CC1OC(C)OC(C)O1` (configuration not stated): the Potency entry is “inactive”.

For `CCCC1CCCCN1` (configuration not stated), the Potency entry is “inactive”.

As to `COc1ccc(C(=O)c2c(C)n(CCN3CCOCC3)c3ccccc23)cc1`, the Potency entry is “inactive”.

As for `Clc1ccc(CCC(Cn2ccnc2)Sc2c(Cl)cccc2Cl)cc1` (configuration not stated), the Potency result is “inactive”.

For `CC(C)(C)NCC(O)c1cc(Cl)c(N)c(Cl)c1` (configuration not stated), the Potency entry was “inactive”.

Regarding `CCC(COC(=O)c1cc(OC)c(OC)c(OC)c1)(c1ccccc1)N(C)C` (configuration not stated), the Potency entry is “inactive”.

Consider `CC(C)(C)CC(C)(C)c1ccc(O)cc1`, for which the Potency entry was “inactive”.

With `O=C(O)c1ccc2[nH]cc(CCCCN3CC=C(c4ccccc4)CC3)c2c1`, the Potency result was “inactive”.

Turning to `CC(=O)Nc1cc([As](=O)(O)O)ccc1O`, the Potency entry is “inactive”.

For the compound `CC(C)NCC(O)c1ccccc1Cl` (configuration not stated), the Potency entry is “inactive”.

For `CN(C)CCc1ccc(O)cc1`, the Potency entry is “inactive”.

Consider `CCCC(C)(COC(N)=O)COC(=O)NC(C)C` (configuration not stated), for which the Potency entry was “inactive”.

As for `C=C1CC[C@@]2(O)[C@H]3Cc4ccc(O)c5c4[C@@]2(CCN3CC2CC2)[C@H]1O5`, the Potency entry is “inactive”.

As for `c1ccc2c(c1)Nc1ccccc1S2`, the Potency result is “inactive”.

With `Cc1ccc(-c2nc3ccc(C)cn3c2CC(=O)N(C)C)cc1`, the Potency entry was “inactive”.

For the compound `CC1NCCOC1c1ccccc1` (configuration not stated), the Potency result is “inactive”.

`C[C@]12CC[C@H]3[C@@H](CCC4=CC(=O)CC[C@@H]43)[C@@H]1CC[C@@H]2OC(=O)CCc1ccccc1`: the Potency entry is “inactive”.

`O=C1CC[C@@]2(O)[C@H]3Cc4ccc(O)c5c4[C@@]2(CCN3CC2CC2)[C@H]1O5`: the Potency entry is “inactive”.

As to `CCC(C(N)=O)N1CCCC1=O` (configuration not stated), the Potency entry is “inactive”.

A further assay concerns the target Calcium and integrin-binding protein 1 (Homo sapiens) (UniProt Q99828). Briefly: Primary qHTS for Identification of Calcium Integrin Binding Protein 1 (CIB1) Competitor (AID 1508620).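 Note: GST tagged CIB1 binding a fluorescein labelled alphaIIb integrin peptide tracer; top concentration of the series differs between compounds.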 As to conditions: CIB1-GST / FITC-alphaIIb peptide fluorescence polarization; series mostly up to 114 µM. Put shortly: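 CIB1-GST (1 uM final) and compound incubated 15 min at room temperature before adding FITC-alphaIIb peptide tracer (100 nM final). Competition for binding read by fluorescence polarization (ex 480, em 540) after another 15 min at room temperature.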
With `CN1CCN(C(=O)O[C@H]2c3nccnc3C(=O)N2c2ccc(Cl)cn2)CC1`, the Potency result is “inactive”.

As to `Cc1ccc2c(c1)C1CN(C)CCC1N2` (configuration not stated), the Potency entry is “inactive”.

On to `CCN(C(C)=O)c1cccc(-c2ccnc3c(C#N)cnn23)c1`, for which the Potency entry was “inactive”.

For `CC1OC(C)OC(C)O1` (configuration not stated), the Potency result was “inactive”.

For `CCCC1CCCCN1` (configuration not stated), the Potency entry is “inactive”.

Turning to `COc1ccc(C(=O)c2c(C)n(CCN3CCOCC3)c3ccccc23)cc1`, the Potency entry is “inactive”.

For the compound `Clc1ccc(CCC(Cn2ccnc2)Sc2c(Cl)cccc2Cl)cc1` (configuration not stated), the Potency entry was “inactive”.

`CC(C)(C)NCC(O)c1cc(Cl)c(N)c(Cl)c1` (configuration not stated): the Potency result was “inactive”.

In the case of `CCC(COC(=O)c1cc(OC)c(OC)c(OC)c1)(c1ccccc1)N(C)C` (configuration not stated), the Potency result is “inactive”.

Consider `CC(C)(C)CC(C)(C)c1ccc(O)cc1`, for which the Potency entry was “inactive”.

Turning to `O=C(O)c1ccc2[nH]cc(CCCCN3CC=C(c4ccccc4)CC3)c2c1`, the Potency result is “inactive”.

With `CC(=O)Nc1cc([As](=O)(O)O)ccc1O`, the Potency entry was “inactive”.

For `CC(C)NCC(O)c1ccccc1Cl` (configuration not stated), the Potency result is “inactive”.

In the case of `CN(C)CCc1ccc(O)cc1`, the Potency result is “inactive”.

For `CCCC(C)(COC(N)=O)COC(=O)NC(C)C` (configuration not stated), the Potency result is “inactive”.

With `C=C1CC[C@@]2(O)[C@H]3Cc4ccc(O)c5c4[C@@]2(CCN3CC2CC2)[C@H]1O5`, the Potency result was “inactive”.

On to `c1ccc2c(c1)Nc1ccccc1S2`, for which the Potency result is “inactive”.

For `Cc1ccc(-c2nc3ccc(C)cn3c2CC(=O)N(C)C)cc1`, the Potency result is “inactive”.

Consider `CCC(=O)C(CC(C)N(C)C)(c1ccccc1)c1ccccc1` (configuration not stated), for which the Potency entry was “inactive”.

With `CC1NCCOC1c1ccccc1` (configuration not stated), the Potency result was “inactive”.

With `C[C@]12CC[C@H]3[C@@H](CCC4=CC(=O)CC[C@@H]43)[C@@H]1CC[C@@H]2OC(=O)CCc1ccccc1`, the Potency result was “inactive”.

As for `O=C1CC[C@@]2(O)[C@H]3Cc4ccc(O)c5c4[C@@]2(CCN3CC2CC2)[C@H]1O5`, the Potency entry was “inactive”.

As to `CCC(C(N)=O)N1CCCC1=O` (configuration not stated), the Potency entry is “inactive”.

Test system in a further assay: not listed separately
Briefly: Primary qHTS for small molecule stabilizers of the endoplasmic reticulum resident proteome: Secreted ER Calcium Modulated Protein (SERCaMP) assay (AID 1508630). The settings on record: SH-SY5Y GLuc-SERCaMP (Gaussia luciferase released on ER calcium loss) secretion, thapsigargin, luminescence; series mostly up to 38.4 µM. Put shortly: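 The SH-SY5Y reporter protocol was run at 3 concentrations up to 38.3 uM (primary) or 11 concentrations (follow-up): 16 h compound, 100 nM thapsigargin for 4 h, then extracellular luciferase luminescence.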
Turning to `CN1CCN(C(=O)O[C@H]2c3nccnc3C(=O)N2c2ccc(Cl)cn2)CC1`, the outcome was inactive.

As to `Cc1ccc2c(c1)C1CN(C)CCC1N2` (configuration not stated), the result was inactive.

As to `CCN(C(C)=O)c1cccc(-c2ccnc3c(C#N)cnn23)c1`, the outcome was inactive.

For the compound `CC1OC(C)OC(C)O1` (configuration not stated), the outcome was inactive.

Consider `COc1ccc(C(=O)c2c(C)n(CCN3CCOCC3)c3ccccc23)cc1`, for which the outcome was inactive.

As to `Clc1ccc(CCC(Cn2ccnc2)Sc2c(Cl)cccc2Cl)cc1` (configuration not stated), the result was inactive.

As to `CC(C)(C)NCC(O)c1cc(Cl)c(N)c(Cl)c1` (configuration not stated), the result was inactive.

`CCC(COC(=O)c1cc(OC)c(OC)c(OC)c1)(c1ccccc1)N(C)C` (configuration not stated): the outcome was inactive.

Regarding `CC(C)(C)CC(C)(C)c1ccc(O)cc1`, the outcome was inactive.

For the compound `O=C(O)c1ccc2[nH]cc(CCCCN3CC=C(c4ccccc4)CC3)c2c1`, the result was inactive.

As to `CN(C)CCc1ccc(O)cc1`, the result was inactive.

As to `CCCC(C)(COC(N)=O)COC(=O)NC(C)C` (configuration not stated), the outcome was inactive.

Turning to `c1ccc2c(c1)Nc1ccccc1S2`, the result was inactive.

With `Cc1ccc(-c2nc3ccc(C)cn3c2CC(=O)N(C)C)cc1`, the outcome was inactive.

Regarding `C[C@]12CC[C@H]3[C@@H](CCC4=CC(=O)CC[C@@H]43)[C@@H]1CC[C@@H]2OC(=O)CCc1ccccc1`, the outcome was inactive.

Regarding `O=C1CC[C@@]2(O)[C@H]3Cc4ccc(O)c5c4[C@@]2(CCN3CC2CC2)[C@H]1O5`, the outcome was inactive.

With `CCC(C(N)=O)N1CCCC1=O` (configuration not stated), the result was inactive.
